Assay [1] is described as follows: qHTS assay for small molecules that induce genotoxicity in human embryonic kidney cells expressing luciferase-tagged ATAD5 (AID 651632). Note: nearly all actives have a fitted effect of over 15% in size. A digest of the protocol: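 Concentration-response screen for ATAD5 upregulation in HEK293T luciferase reporter cells; 16 hr treatment at 37C, then luminescence after 30 min with Amplite at room temperature.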
A general note: In qHTS, concentration-response curves come from the screen itself.

A short description of assay [2]: qHTS assay for small molecule agonists of the p53 signaling pathway - cell viability (AID 651633; calls by dose curve; note: nearly all actives have a fitted effect of over 30% in size; note: potency is the fitted concentration of half-maximal effect). A digest of the protocol:
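p53RE-bla cells, seeded at 4,000 per well and rested 5 h at 37 C/5% CO2, received compounds in DMSO for 16 h at 37 C. CellTiter-Glo was then added, and luminescence was read after 30 min at room temperature to gauge cytotoxicity.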

Assay [3] can be described thus: qHTS assay for small molecule disruptors of the mitochondrial membrane potential - cell viability (AID 720634; calls by dose curve;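 note: human HepG2 liver cancer cells; series mostly up to about 83 µM; nearly all actives have a fitted effect of over 20% in size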). A digest of the protocol:
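In this qHTS format, HepG2 cells plated overnight were pinned with compound, incubated 1 hr, and assayed for ATP luminescence with CellTiter-Glo after m-MPI dye addition.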

Assay [4] is described as follows: qHTS assay to test for compound auto fluorescence at 535 nm (green) in HepG2 cells (AID 720675).
Assay [5] in a line: qHTS assay to test for compound auto fluorescence at 460 nm (blue) in HEK293 cells (AID 720678). The gist of the method:
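HEK293 cells (2,000/well, medium with 10% dialyzed FBS) attached 4-5 hr, then exposed to compound overnight at 37C, 5% CO2. Blue fluorescence read at 405/460 nm, with triamterene as reference fluorophore.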

Assay [6] can be described thus: qHTS assay to test for compound auto fluorescence at 590 nm (red) in HEK293 cells (AID 720679). A digest of the protocol: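 HEK293 cells (2,000/well, 10% dialyzed FBS) attached 4-5 hr, then dosed with compound or DMSO and incubated overnight at 37C, 5% CO2. Red fluorescence read at 540/590 nm, Rose Bengal sodium as reference fluorophore.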
A short description of assay [7]: qHTS assay to test for compound auto fluorescence at 460 nm (blue) in HEK293 cell free culture (AID 720681). The gist of the method:
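Test compounds were pinned into cell-free culture medium (DMEM with 10% FBS) and fluorescence was read directly at Ex/Em 405/460 nm. Signals were expressed as fluorescence equivalents of triamterene, with DMSO vehicle as control.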

Assay [8] can be described thus: qHTS assay to test for compound auto fluorescence at 535 nm (green) in HEK293 cell free culture (AID 720682). The gist of the method: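 Compounds were pin-transferred into cell-free DMEM with 10% FBS, and green fluorescence was read at excitation 485 nm and emission 535 nm. Intensities were expressed as fluorescein-equivalent values.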
The nature of assay [9]: qHTS assay to test for compound auto fluorescence at 590 nm (red) in HepG2 cell free culture (AID 720684). The gist of the method: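 Readout: intrinsic compound fluorescence at 590 nm emission after 540 nm excitation, scaled to Rose Bengal sodium. Matrix was cell-free MEM with 10% FBS; DMSO vehicle wells served as control.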
Assay [10] can be described thus: qHTS assay to test for compound auto fluorescence at 460 nm (blue) in HepG2 cell free culture (AID 720685). A digest of the protocol: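 Cell-free plates of MEM plus 10% FBS received 23 nL compound or DMSO vehicle; blue-channel (405/460 nm) intensity scored against triamterene as reference fluorophore.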
Assay [11] can be described thus: qHTS assay to test for compound auto fluorescence at 535 nm (green) in HepG2 cell free culture (AID 720686).
Assay [12] in a line: qHTS assay to test for compound auto fluorescence at 460 nm (blue) in HepG2 cells (AID 720687). The gist of the method: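 Cells (2,000/well in MEM with 10% FBS) attached overnight at 37 C, then were exposed to compound or DMSO for 1 hr at 37 C, 5% CO2. Fluorescence read at Ex/Em 405/460 nm, expressed as triamterene-equivalent signal.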
A short description of assay [13]: qHTS assay for identifying genotoxic compounds that show differential cytotoxicity against isogenic chicken DT40 cell lines with known DNA damage response pathways - Rad54/Ku70 mutant cell line (AID 743015). Note: nearly all actives have a fitted effect of over 60% in size. Note: potency is the fitted concentration of half-maximal effect.
A short description of assay [14]: qHTS assay to identify small molecule antagonists of the androgen receptor (AR) signaling pathway - cell viability counter screen (AID 743033; note: nearly all actives have a fitted effect of over 45% in size).
A short description of assay [15]: qHTS assay to identify small molecule antagonists of the androgen receptor (AR) signaling pathway using the MDA cell line - cell viability counter screen (AID 743041; note: nearly all actives have a fitted effect of over 45% in size). A digest of the protocol: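 qHTS viability read-out; MDA-kb2 AR-luc; R1881-stimulated; 16 h exposure at 37C, 0% CO2; CellTiter-Fluor, 30 min; fluorescence intensity.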
Assay [16] is described as follows: qHTS assay to identify small molecule antagonists of the estrogen receptor alpha (ER-alpha) signaling pathway - cell viability counter screen (AID 743074; calls by dose curve;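 note: HEK293 cells carrying ER-alpha-UAS-bla reporter stimulated with 17beta-estradiol; nearly all actives have a fitted effect of over 45% in size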).
For a further assay, the target named is Aromatase (Homo sapiens) (UniProt P11511). Kind of assay: qHTS assay to identify aromatase inhibitors (AID 743083). Note: series mostly up to about 70 µM; nearly all actives have a fitted effect of over 55% in size.
A short description of assay [17]: qHTS assay to identify aromatase inhibitors - cell viability counter screen (AID 743084).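 Note: cells stimulated with testosterone during compound exposure; nearly all actives have a fitted effect of over 55% in size.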
Assay [18] addresses Aryl hydrocarbon receptor (Homo sapiens) (UniProt P35869). Kind of assay: qHTS assay to identify small molecule that activate the aryl hydrocarbon receptor (AhR) signaling pathway (AID 743085). Note: nearly all actives have a fitted effect of over 15% in size. Note: potency is the fitted concentration of half-maximal effect. A digest of the protocol:
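Luminescence (ONE-Glo) from a dioxin-responsive-element luciferase reporter in HG2L7.5c1 HepG2 cells after 24 hr compound exposure at 37C; viability measured by CellTiter-Fluor fluorescence beforehand.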

Assay [19] in a line: qHTS assay for identifying genotoxic compounds that show differential cytotoxicity against isogenic chicken DT40 cell lines with known DNA damage response pathways - wild type cell line (AID 743012). Note: nearly all actives have a fitted effect of over 60% in size. Note: potency is the fitted concentration of half-maximal effect. A digest of the protocol: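 Endpoint: CellTiter-Glo luminescence, 30 min RT. Cells: wild type DT40, 300/well. Exposure: compounds in DMSO, 40 h, 37 C/5% CO2, after ~0.5 h pre-incubation.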

The values that follow come from PubChem BioAssay (Tox21).

Where “and” joins values, the source holds several entries; their conditions need not be identical. Equal entries are not always repeated. Results filed as inconclusive are left out. Calls of active or inactive are those of the source. Unless noted, calls come from the whole dose curve; as a rule, active = well fitted curve in the direction sought with a large enough effect in the repeat runs; inconclusive = weak or mixed curves; inactive = no such curve, though single readings can be large; an effect the other way counts as inactive or inconclusive.

Sequence of Aryl hydrocarbon receptor (Homo sapiens) (P35869 whole entry, looked up): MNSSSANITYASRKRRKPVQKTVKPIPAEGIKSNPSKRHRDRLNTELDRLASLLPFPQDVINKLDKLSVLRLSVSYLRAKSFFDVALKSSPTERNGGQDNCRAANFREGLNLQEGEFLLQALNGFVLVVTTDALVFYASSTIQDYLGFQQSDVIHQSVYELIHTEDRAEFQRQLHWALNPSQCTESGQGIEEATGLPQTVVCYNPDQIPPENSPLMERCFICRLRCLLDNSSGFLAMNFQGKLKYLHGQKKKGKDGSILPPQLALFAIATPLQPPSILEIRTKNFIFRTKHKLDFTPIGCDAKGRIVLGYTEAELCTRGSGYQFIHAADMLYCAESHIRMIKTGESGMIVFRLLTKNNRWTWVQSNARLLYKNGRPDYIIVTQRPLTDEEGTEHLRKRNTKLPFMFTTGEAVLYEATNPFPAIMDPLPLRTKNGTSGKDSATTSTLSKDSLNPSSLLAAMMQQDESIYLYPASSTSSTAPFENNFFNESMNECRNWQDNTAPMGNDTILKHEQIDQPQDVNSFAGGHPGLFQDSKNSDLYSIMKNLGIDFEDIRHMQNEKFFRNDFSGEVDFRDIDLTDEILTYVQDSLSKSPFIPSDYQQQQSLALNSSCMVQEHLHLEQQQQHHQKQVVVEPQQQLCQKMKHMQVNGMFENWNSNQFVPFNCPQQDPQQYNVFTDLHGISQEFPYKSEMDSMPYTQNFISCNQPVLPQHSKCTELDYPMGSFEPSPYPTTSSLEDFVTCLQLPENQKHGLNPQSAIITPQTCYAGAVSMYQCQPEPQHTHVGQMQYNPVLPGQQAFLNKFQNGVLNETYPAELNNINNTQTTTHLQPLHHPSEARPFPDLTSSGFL
Sequence of Aromatase (Homo sapiens) (P11511 whole entry, looked up): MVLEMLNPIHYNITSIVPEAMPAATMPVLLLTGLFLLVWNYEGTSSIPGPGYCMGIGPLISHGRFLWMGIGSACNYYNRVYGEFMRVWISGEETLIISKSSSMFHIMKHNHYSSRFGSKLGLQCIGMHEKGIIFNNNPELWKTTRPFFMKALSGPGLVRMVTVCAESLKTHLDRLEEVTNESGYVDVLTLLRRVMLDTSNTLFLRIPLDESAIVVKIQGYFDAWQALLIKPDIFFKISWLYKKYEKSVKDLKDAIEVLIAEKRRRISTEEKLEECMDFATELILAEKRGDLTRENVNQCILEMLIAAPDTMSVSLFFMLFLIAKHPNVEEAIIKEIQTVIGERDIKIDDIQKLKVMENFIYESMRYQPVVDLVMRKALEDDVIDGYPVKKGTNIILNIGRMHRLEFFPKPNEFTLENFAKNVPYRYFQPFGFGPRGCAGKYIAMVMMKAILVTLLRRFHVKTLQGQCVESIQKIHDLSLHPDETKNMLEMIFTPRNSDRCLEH

With `COc1ccc2c(c1)C13CCCC[C@@H]1C(C2)N(C)CC3` (some centres undefined), the Potency entry in assay [1], in assay [2], in [3], in assay [4], in [5] and in [7] was “inactive” each time. In addition, the Potency result in assay [8], in [10], in assay [11], in [12], in [13] and in assay [14] was “inactive” throughout. Moreover, the Potency result (in [15]; in assay [16]; in the assay with Aromatase (Homo sapiens); in assay [17]; in assay [18]) was “inactive” in each case. Besides, the outcome in assay [6] and in assay [9] was inactive.

`S=C(S)N1CCNCC1`: the Potency entry in assay [1], in assay [2], in assay [3], in assay [4], in [5] and in assay [7] was “inactive” each time. The Potency entry in assay [8], in assay [10], in assay [11], in [12], in [19] and in [13] was “inactive” in each case. The Potency result (in [14]; in assay [15]; in assay [16]; with Aromatase (Homo sapiens); in [17]; in assay [18]) was “inactive” throughout. Further, the outcome in assay [6] and in assay [9] was inactive.

In the case of `CCN(CC)CCO[C@H]1CC[C@@]2(C)C(=CC[C@@H]3[C@@H]2CC[C@]2(C)C(=O)CC[C@@H]32)C1`, the Potency entry in assay [1], in [2], in [3], in [4], in assay [5] and in assay [7] was “inactive” throughout. Further, the Potency entry in assay [8], in [10], in assay [11], in assay [12], in [14] and in assay [15] was “inactive” each time. The Potency entry (with Aromatase (Homo sapiens); in assay [17]; in assay [18]) was “inactive” each time. The call in assay [6] and in assay [9] was inactive. The Potency in assay [19] and in assay [13] was 1.33 µM (active) each time.

As for `C[C@]12CC[C@H]3[C@@H](CCC4=CC(=O)CC[C@@]43C)[C@@H]1CC[C@H]2O`, the Potency entry in assay [1], in assay [2], in [3], in [4], in assay [7] and in assay [8] was “inactive” each time. Further, the Potency result in assay [10], in [11], in assay [12], in [14], in [15] and in [16] was “inactive” in each case. The Potency result (with Aromatase (Homo sapiens); in [17]; in assay [18]) was “inactive” throughout. Besides, the result in assay [6] and in assay [9] was inactive. The Potency was 23.7 µM (active) in assay [19] and 29.8 µM (active) in assay [13].

On to `c1ccc(C2(N3CCCC3)CCCCC2)cc1`, for which the Potency entry in assay [1], in assay [3], in assay [4], in assay [7], in [8] and in assay [10] was “inactive” each time. The Potency entry (in assay [11]; in assay [12]; in assay [14]; in assay [16]; with Aromatase (Homo sapiens); in assay [17]) was “inactive” throughout. Further, the Potency in assay [2] was 26.6 µM (active); in assay [19], 5.31 µM (active); in assay [13], 7.5 µM (active); in [18], 26.6 µM (active). For the same molecule, the call in assay [6] and in [9] was inactive.

Take `C=C[C@H]1CN2CC[C@H]1C[C@@H]2[C@@H](O)c1ccnc2ccccc12`: the Potency entry in assay [1], in assay [3], in [4], in assay [5], in assay [7] and in assay [10] was “inactive” in each case. In addition, the Potency result (in assay [11]; in [12]; in assay [15]; in assay [16]; with Aromatase (Homo sapiens); in [17]) was “inactive” throughout. Besides, the Potency entry in assay [18] was “inactive”. The molecule was called inactive in assay [6] and in assay [9].

In the case of `CC(C)[C@@]1(NC(=O)[C@@H]2C[C@@H]3c4cccc5[nH]cc(c45)C[C@H]3N(C)C2)O[C@@]2(O)[C@@H]3CCCN3C(=O)[C@H](Cc3ccccc3)N2C1=O`, the Potency entry in [1], in assay [2], in assay [3], in [4], in [5] and in assay [7] was “inactive” throughout. The Potency result in [10], in assay [11], in assay [12], in assay [14], in assay [15] and in assay [16] was “inactive” each time. The Potency entry (with Aromatase (Homo sapiens); in [17]; in [18]) was “inactive” each time. In addition, the call in [6] and in assay [9] was inactive. Moreover, the Potency was 29.8 µM (active) in [19]; 23.7 µM (active) and 26.6 µM (active) in assay [13].
